# Lassa entry inh: Lassa virus entry inhibition; Lassa virus pseudotype entry inhibition, cell reporter; 300,000 compounds, 1.2% hits; Potency, µM (highest dose often 37.9 µM), without a hit: at the top dose activity change, negative = inhibition, hits mostly inhibitors; calls by dose curve; tested in HEK293 cells; also: potency is read from the fitted curve at half-maximal effect; nearly all actives have a fitted effect of over 50% in size
# Marburg entry inh: Marburg virus entry inhibition; 300,000 compounds, 1.8% hits; AID 540276; Potency, µM (series often up to 37.8 µM), for inactives: top-dose activity change, negative = inhibition, hits mostly inhibitors; Marburg virus pseudotyped entry inhibition, cell reporter; calls by dose curve; tested in HEK293 cells; also: potency is read from the fitted curve at half-maximal effect
# FMDV inh: antivirals against foot and mouth disease virus; FMDV antiviral cell-based qHTS; Potency, µM (top dose mostly 57.9 µM), without a hit: at the highest dose activity change, negative = inhibition, hits mostly inhibitors; 410,000 compounds, 1.2% hits; calls by dose curve; tested in HEK293T cells; also: read-out not given here; potency is read from the fitted curve at half-maximal effect; nearly all actives have a fitted effect of over 45% in size
# HCMV antiviral: blocks human cytomegalovirus replication | HFF cells, HCMV-luciferase reporter, 72 h; stronger effect = lower value | activity change, negative = inhibition, % at 57.5 µM | 410,000 compounds, 4.5% hits | AID 1259415; in the data active = activity change below about -60%; inconclusive = no clear call, values can overlap the other calls; inactive = above about -39%
#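 Steps: HFFs plated, 16 h 37C; compounds added; HCMV-luciferase added to MOI 1 PFU/cell; 72 h 37C; OneGlo reagent, 5 min room temperature; luminescence read, normalized to controls.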
# Active calls of the source: *; ? = inconclusive; . = no result given; ! = not active in a repeat; [ ] = remark or other dose. Rows were chosen to be rich in hits. Some 6.2% of all compounds tested hit in one or more screens of this group. % is scaled to controls: 0 for no effect and ±100 for the full control effect.
SMILES,Lassa entry inh,Marburg entry inh,FMDV inh,HCMV antiviral
O=C(COC(=O)/C=C/c1ccc2c(c1)OCO2)NCc1ccc(F)cc1,.,.,-25%,-64*
CCN1C(=O)C(=Cc2cccc(OC)c2Oc2ccc([N+](=O)[O-])cc2[N+](=O)[O-])SC1=S,?,?,13µM*,-6
CCOc1ccc(C(=O)Nc2nnc(SCc3cc(=O)c4cc(C)ccc4[nH]3)s2)cc1,16%[46.1 µM],.,-3%,32
CCC(C)N1C(=O)/C(=C/c2ccc3c(c2)CCN3CCCCl)C(=O)NC1=S (configuration not stated),?,-9%,32µM*,15
CCN(CC)C(=O)c1sc2c(c1C)c(=O)n(-c1ccccc1)c(=O)n2Cc1c(C)cc(C)cc1C,20%[46.1 µM],.,21%,5
O=C(CCNNC(=O)c1ccncc1)NCc1ccccc1,?,?,-25%,-103*
COc1ccc(NS(=O)(=O)c2cc(NC(=O)C3CCCO3)ccc2N2CCCCC2)cc1 (configuration not stated),?,?,76%,-64*
COc1ccc(OCCNC(=O)c2ccccc2OCC(=O)Nc2ccc(NC(C)=O)cc2)cc1,?,7.1µM*,?,-31
COc1ccc(C(O)c2ncc(-c3ccccc3Cl)[nH]2)cc1F (configuration not stated),.,.,0%,-102*
Cc1cc(SCC#N)n2nc(C)c(-c3ccccc3)c2n1,-18%,-15%,-10%,-73*
Cc1ccccc1Cn1cc(NS(=O)(=O)c2cn(C)nc2C)cn1,.,.,-15%,-60*
O=C(OCc1cn([C@H]2CN(C(=O)c3cccs3)[C@@H](c3ccccc3)C[C@@H]2O)nn1)c1ccccc1,.,.,1%,-2
Oc1cc(-c2nc3ccccc3s2)cc2c1OCCN(Cc1cccn1-c1ncccn1)C2,.,.,37%,.
O=C(NCC1CC1)[C@@H]1C[C@H]1[C@@H](NP(=O)(c1ccccc1)c1ccccc1)c1ccccc1,?,4%,18%,-25
OC(c1ccc(F)cc1)c1ncc(-c2ccccc2Cl)[nH]1 (configuration not stated),.,.,107%,85
Cn1c(-c2cccc(OCc3ccccc3)c2)nc2c1c(=O)[nH]c(=O)n2Cc1ccccc1,?,-8%,35µM*,-15
CCn1cc(C(=O)NCCOC)c(=O)c2cc(S(=O)(=O)N3CCOCC3)ccc21,0%[46.1 µM],?,-7%,1
Cc1ccc(-n2c(SCc3cn4ccsc4n3)nc3ccccc3c2=O)cc1,?,-24%,-10%,-65*
COCCNC(=O)C1(C)CCCN(C(=O)c2cc(C)on2)C1 (configuration not stated),.,.,0%,3
CC(C)=C1SC(N2CCCCC2)=NC1=O,7%,4%,-4%,60
COc1ccc(/C=C/C(=O)O)cc1O,.,.,0%,6
COc1ccc2[nH]c3c(N4CCN(Cc5ccc6c(c5)OCO6)CC4)ncnc3c2c1,?,?,?,-26
COc1ccc2c(c1)/C(=C/c1cnc[nH]1)C(=O)N2,?,?,15%,-97*
COc1cccc(C(c2nnnn2-c2ccc3c(c2)OCCO3)N2CCC(n3c(=O)[nH]c4ccccc43)CC2)c1OC (configuration not stated),.,.,-25%,-97*
CC(CCCC(C)(C)O)NC(=O)c1cc(COc2ccc3ncccc3c2)on1 (configuration not stated),?,-9%[46.1 µM],?,-88*
SMILES,Lassa entry inh,Marburg entry inh,FMDV inh,HCMV antiviral
COc1ccc(-n2c(SCC(=O)NCC3CCCO3)nc3ccccc3c2=O)cc1Cl (configuration not stated),.,.,-11%,-67*
COc1ccccc1C(=O)NC(=O)Nc1cccc(Cl)c1,.,.,17%,370
c1ccc(-c2nc(-c3cccs3)c(NC3CCCCC3)o2)cc1,.,-19%[14.2 µM],.,.
Cc1cc(C(=O)N/N=C/c2ccc(Cl)c([N+](=O)[O-])c2)c(C)n1-c1ccc(F)cc1,13µM*,?,-32%,-93*
CC(C)(C)c1csc(NC(=O)c2ccccc2O)n1,?,11µM*,?,-94*
CC(=O)Cc1nsc(NC(=O)c2ccc(F)cc2)n1,?,5%[46.1 µM],1%,-30
COc1ccc(NC(=O)CC(C)n2nc(C)cc2C)cc1Cl (configuration not stated),0%[46.1 µM],.,-2%,6
CC(C)(C)OC(=O)N1CCC(c2c(C(=O)Nc3ccc4c(c3)OCCO4)cnn2-c2ccc(F)cc2)CC1,?,.,-4%,-6
COc1cccc(OC)c1-c1cc(C(=O)NC2(C(=O)O)C3CC4CC(C3)CC2C4)nn1-c1ccc(C(=O)N(C)CCCN(C)C)cc1C(C)C (configuration not stated),.,.,-10%,.
COC(=O)c1ccc2c(c1)C(C)(C)C(/C=C/c1ccccc1O)=[N+]2C,?,?,7.9µM*,-104*
CC1CCCN(c2ccc(F)cc2N)C1 (configuration not stated),?,?,-6%,-78*
CC12CCC3C(CCC4(O)CC(O)CCC34C=O)C1(O)CCC2C1=CC(=O)OC1 (configuration not stated),0.71µM*,0.45µM*,?,-100*
CC(C)COc1ccc(C(=O)Nc2scc(-c3ccc(Br)cc3)c2C(=O)OC(C)C)cc1,-12%[46.1 µM],.,8%,27
Cc1ccc(C)c(N2CCN(C(=O)C3CCCCN3S(=O)(=O)c3ccc(F)cc3)CC2)c1 (configuration not stated),-25%,10µM*!,32µM*,-19
COc1ccc(NC(=O)CSc2nc3ccccc3n2-c2ccccc2)c([N+](=O)[O-])c1,?,12µM*,-26%,-3
O=c1c2ccccc2cnn1CCOc1ccccc1,0.28µM*,2.1µM*,10µM*,-87*
CCN(CC)C(=O)Cn1cnc2sc(C(=O)N3CCN(Cc4ccc5c(c4)OCO5)CC3)c(C)c2c1=O,?,-21%[46.1 µM],-25%,-97*
CC(=O)NC1=C(C#N)C(c2ccccc2)c2c(ccc3ccccc23)O1 (configuration not stated),?,10µM*,-7%,32
O=C(NCc1ccccn1)[C@@H]1C[C@H]1[C@@H](NP(=O)(c1ccccc1)c1ccccc1)c1ccccc1,6.5µM*,-16%,11%,-13
Cn1c(Oc2ccc(F)cc2)c(C=O)c2ccccc21,9%[46.1 µM],?,?,-32
O=C(Nc1ccccc1O)c1ccccc1O,?,?,-20%,-8
O=c1c2ccccc2c(-c2ccc(Cl)cc2)nn1-c1ccccc1,-2%,-2%,-28%,-63*
Cc1nc(SCC(=O)N(C)Cc2ccco2)c2c(C)c(C)sc2n1,?,7.3µM*,?,?
O=C(NCCc1ccccn1)C1CC12CCN(C(=O)c1c(F)cccc1Cl)CC2 (configuration not stated),.,.,5%,.
CCCN(CC(=O)Nc1ccccc1C)C(=O)c1ccc2ccccc2n1,2%,?,3%,28
SMILES,Lassa entry inh,Marburg entry inh,FMDV inh,HCMV antiviral
Cc1ccc(S(=O)(=O)N2CCOC2CNC(=O)C(=O)NCCCN2CCOCC2)cc1 (configuration not stated),.,.,-21%,-61*
COC(=O)[C@H]1[C@H](CO)[C@H]2Cn3c(cccc3=O)[C@@H]1N2C(=O)c1ccccn1,.,.,.,-22
Cn1nc(-c2ccccc2F)c2cc(C(=O)NCCc3ccc(Cl)cc3)sc21,?,22%[46.1 µM],-7%,?
Cc1ccccc1-n1c(/C=C/c2ccc(O)cc2)nc2ccccc2c1=O,?,.,-11%,-92*
COc1ccc(C)cc1NC(=O)c1cc(S(=O)(=O)N2CCc3ccccc3C2)ccc1F,16%[46.1 µM],.,-22%,-36
CCCC[S@@](=N)(=O)CC[C@@H](N)C(=O)O,.,7%,.,.
Cc1cccc(-c2nnc(SCC(=O)N3c4ccccc4CCc4ccccc43)n2C)c1,-27%,?,-6%,-70*
COc1ccccc1OCC(=O)O,15%,4%,0%,55
